hcDAF-12 act: H. contortus DAF-12 nuclear receptor activators, primary screen, cell-based, luminescence, HEK293, lit1-tk-luc reporter; HEK293 hcDAF-12 lit1-tk-luc reporter; 0% DMSO, 100% Δ7-dafachronic acid; activation, % at 6.8 µM; 1.4% of 370,000 active;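 active means activation above the mean of all tested compounds plus 3 SD, cut at about 5.5% in these data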;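 further: 100% = response to 3 µM Δ7-dafachronic acid high control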
DAX1 inh-1: DAX1 (NR0B1) inhibitors on StAR promoter, primary screen, cell-based, luminescence, SF-1 (NR5A1), full-length DAX-1. inhibition, % at 6.8 µM. HEK293T StAR-luciferase reporter, SF-1/DAX-1 repression relief. 1.1% of 370,000 active;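 active means inhibition above the mean over all tested compounds plus 3 SD, cut at about 3.6% in these data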;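 further: 0% = DAX-1 cells with DMSO and 100% = cells lacking DAX-1 with DMSO; higher inhibition means more luminescence from relief of DAX-1 repression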
ssDAF12 agonist: S. stercoralis DAF-12 nuclear receptor activators, primary screen, cell-based, luminescence, HEK293, GRIP1 co-expression, lit1-tk-luc. HEK293 ssDAF-12/GRIP1 lit1-tk-luc reporter; % of 3 µM dafachronic acid response. AID 652126, 2013. activation, % at 6.8 µM. 1% of 370,000 active;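 active means activation above the mean over all tested compounds plus 3 SD, cut at about 0.9% in these data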;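 further: 0% = DMSO-only wells and 100% = 3 µM delta7-dafachronic acid wells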
DAX1 inh-2: DAX1 (NR0B1) inhibitors, primary screen, cell-based, HEK293, Gal4-DAX1, luciferase luminescence; HEK293 Gal4-DAX1 luciferase reporter; inhibition, % at 6.75 µM; 0.99% of 340,000 active; AID 504766, 2011;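 active means inhibition above the mean over all tested compounds plus 3 SD, cut at about 4.2% in these data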;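 further: 0% = DAX1-transfected cells with DMSO and 100% = empty-vector control cells with DMSO; inhibition shows as a rise in luminescence from relieved DAX1 repression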
SMARCA2 activ: SMARCA2 (BRM) function activators, primary screen, cell-based, luminescence, high throughput; MG213 cells, MMTV-luciferase reporter, dexamethasone, overnight; activation, % at 9.1 µM; 1% of 370,000 active; in the data active means activation above about 7.8%;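 further: 0% = vehicle wells and 100% = reference activator wells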
hgDAF-12 ag: H. glycines DAF-12 receptor agonists, primary screen, cell-based, luminescence, HEK293, GAL4 fusion, UAS-luciferase | 1.8% of 370,000 active | Nuclear hormone receptor DAF-12 (Heterodera glycines), GAL4 fusion | activation, % at 6.8 µM | HEK293 GAL4-hgDAF12 UAS-luciferase reporter, agonist luminescence; normalized to butyrate control | AID 687014, 2013;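 active means activation above a cutoff set at the mean of all screened compounds plus 3 SD, cut at about 10% in these data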;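 further: 0% = DMSO wells and 100% = sodium butyrate wells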
SMARCA2 conf: SMARCA2 (BRM) function activators, confirmation, cell-based, luminescence, triplicate | activation, % at 9.1 µM | shares compounds with SMARCA2 activ | MG213 cells, MMTV-luciferase with dexamethasone, overnight; MG213 cells expressing E1A, Rb sequestered; DMSO wells 0%, reference activator 100% | 30% of 3,500 active;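 active means activation above its plate's cutoff, the mean activation of tested wells plus 3 SD, cut at about 7.9% in these data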
VP16 Luc act: GAL4-VP16 luciferase reporter activation, counter-screen for SMARCA2 (BRM) activator project, cell-based, pG5luc, luminescence, high throughput | shares compounds with SMARCA2 activ | HEK293 GAL4-VP16 pG5luc reporter; scaled: DMSO wells 0%, SAHA wells 100% | activation, % at 9.1 µM | 41% of 3,500 active | AID 686939, 2013;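 active means activation above the solvent-only control well mean plus 3 SD, averaged across control plates, cut at about 5.2% in these data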
LXR ag: LXR agonists, Gal4 luciferase reporter, confirmation, counter-screen for hcDAF-12 agonist project, cell-based, luminescence, HEK293, H. contortus campaign; shares compounds with hcDAF-12 act; HEK293 Gal4-LXR tk-luc reporter, 24 h; normalized: DMSO 0%, positive control 100%; activation, % at 6.8 µM; 3,400 tested, under 10 active; AID 743027, 2013;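 active means mean percent activation of the reporter above a cutoff set as the average over tested compounds plus their standard deviation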
Target sequence (P55055 whole entry, looked up, the tested form may be a part): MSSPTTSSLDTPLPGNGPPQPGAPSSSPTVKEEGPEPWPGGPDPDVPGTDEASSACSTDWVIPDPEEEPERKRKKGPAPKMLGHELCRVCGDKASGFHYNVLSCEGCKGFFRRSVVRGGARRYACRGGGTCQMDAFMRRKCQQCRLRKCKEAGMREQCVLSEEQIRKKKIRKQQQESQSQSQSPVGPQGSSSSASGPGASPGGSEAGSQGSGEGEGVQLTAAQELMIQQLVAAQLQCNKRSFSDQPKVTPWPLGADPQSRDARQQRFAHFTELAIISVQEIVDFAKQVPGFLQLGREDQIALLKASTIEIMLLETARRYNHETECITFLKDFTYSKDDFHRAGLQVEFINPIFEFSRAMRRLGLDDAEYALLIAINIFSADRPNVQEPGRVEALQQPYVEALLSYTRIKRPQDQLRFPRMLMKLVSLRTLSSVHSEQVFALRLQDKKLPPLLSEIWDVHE
hcDAF12 ag: H. contortus DAF-12 receptor agonists, confirmation, cell-based, luminescence, HEK293, lit1-tk-luc, triplicate | shares compounds with hcDAF-12 act | HEK293 hcDAF-12 lit1-tk-luc reporter; % of Δ7-dafachronic acid response | activation, % at 6.8 µM | 61% of 3,400 active;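 active means mean activation across triplicate tests above the threshold derived from the earlier primary screen, cut at about 5.5% in these data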;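 further: 0% = DMSO only wells and 100% = 3 µM Δ7-dafachronic acid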
hgDAF12 conf: H. glycines DAF-12 receptor agonists, confirmation, cell-based, luminescence, HEK293, GAL4-LBD fusion. activation, % at 6.8 µM. 80% of 3,300 active. HEK293 GAL4-hgDAF12 luciferase reporter, agonist mode; percent of butyrate response. shares compounds with hgDAF-12 ag;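 active means mean activation over triplicate wells above the hit cutoff derived from the earlier primary screen, cut at about 11% in these data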;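 further: 0% = DMSO low control and 100% = 2 mM sodium butyrate high control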
LXR ag 2: LXR agonists, Gal4 luciferase reporter, confirmation, counter-screen for hgDAF-12 agonist project, cell-based, luminescence, HEK293, H. glycines campaign; shares compounds with hgDAF-12 ag; 24 h; activation, % at 6.8 µM; 3,300 tested, under 10 active; AID 743051, 2013;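 active means mean activation of the triplicate above a set limit carried over from the primary screen, none filed active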
* = called active by the depositor; x = no result given. Hits are enriched below; roughly 4.8% of the tested compounds scored in any of these assays.

SMILES	hcDAF-12 act	DAX1 inh-1	ssDAF12 agonist	DAX1 inh-2	SMARCA2 activ	hgDAF-12 ag	LXR ag	hcDAF12 ag	others
Cc1ccc(N=Nc2[nH]c3ccccc3c2O)cc1	9.5*	2	1	3	9.1*	13*	1	12*	SMARCA2 conf=14*;VP16 Luc act=5
Cn1c(=O)cc(SCC(=O)NCCC2=CCCCC2)c2ccc(Cl)cc21	0	0	-1	1	8.3*	1	x	x	SMARCA2 conf=5;VP16 Luc act=2
Nc1ncnc2c1ncn2Cc1ccccc1	-1	-1	-2	3	2	7	x	x
CC(C)Cc1cc(C(=O)Nc2cccc(O)c2)no1	8.4*	4	0	-5	4	18*	1	6.5*	hgDAF12 conf=19*;LXR ag 2=1
O=C(NC1CCCC1)C1C(c2ccc(C(F)(F)F)cc2)=Nc2ccccc2N1C(=O)c1ccccc1 (configuration not stated)	5.7*	3.6*	1	x	13*	5	x	x	SMARCA2 conf=4;VP16 Luc act=5.8*
Cc1ccc(NC(=O)CN2C(=O)CCSc3ccccc32)cc1C	-3	-1	-1	x	-6	-3	x	x
COc1cccc(-c2nc(N3CCN(C)CC3)c3ccccc3n2)c1O	7.8*	0	0	1	19*	8	0	5	SMARCA2 conf=19*;VP16 Luc act=3
C=C1c2ccccc2NC(=O)N1c1ccc(OC)cc1	0	3	-1	1	9.1*	10	x	x	SMARCA2 conf=13*;VP16 Luc act=3
Cc1nn(C)c(C)c1CNC(=O)Nc1ccc2c(c1)OCO2	4	2	-1	-1	3	2	x	x
CCc1ccc2c(Cl)c(C(=O)N/N=C/c3c[nH]c4ccccc34)sc2c1	1	0	-1	0	2	1	x	x
C[C@H]1[C@@H](OC(=O)Nc2ccccc2C(F)(F)F)CC[C@@]23CCCN2C(=O)CCC[C@@H]13	0	x	-2	x	x	1	x	x
CC(=O)C1(C(=O)NCc2ccccc2)CC(c2ccccc2C(F)(F)F)=NO1 (configuration not stated)	-2	-1	-1	x	2	4	x	x
C/C(=N\NC(=O)c1ccc(Cl)cc1)c1cccs1	4	4.4*	1.8*	0	8.4*	15*	x	x	SMARCA2 conf=20*;VP16 Luc act=14*;hgDAF12 conf=18*;LXR ag 2=1
CCOC(=O)c1[nH]c2ccc(Br)cc2c1NC(=O)CCN1CCC(C)CC1	-1	-1	0	0	-3	0	x	x
Cc1ccc2nc(NC(=O)COC(=O)c3ccco3)sc2c1	5.8*	2	0	1	9.8*	9	x	x	SMARCA2 conf=8;VP16 Luc act=2
CCOc1ccccc1NC(=O)CSc1nc2ccccc2nc1N1CCCC1	8.0*	-1	1.5*	0	8.3*	3	0	3	SMARCA2 conf=-3;VP16 Luc act=0
C[C@@H]1CN([C@H](C)CO)C(=O)c2c(c3ccccc3n2C)-c2ccccc2CO[C@@H]1CN(C)C(=O)CCN(C)C	-1	-1	-1	x	-6	-1	x	x
Fc1ccccc1OCCSc1nnnn1-c1ccccc1	8.1*	3	0	3	4	13*	1	7.7*	hgDAF12 conf=18*;LXR ag 2=1
COc1ccc(-c2nc(-c3ccc(Br)o3)no2)cc1OC	4	1	-1	1	0	5	x	x
CC1(C)Nc2ccccc2C(=O)N1c1ccc(Br)cc1	6.8*	3	3.0*	9.2*	6	13*	1	5
CCCCC(=O)Nc1ccc(C(=O)NCC2COc3ccccc3O2)cc1 (configuration not stated)	-1	0	-1	x	-2	3	x	x
COc1ccccc1N1CCN(C(=O)c2cc3c(s2)-c2ccccc2OC3)CC1	1	0	-1	2	-2	3	x	x
O=C(CSc1cccc[n+]1[O-])Nc1cc2c(cc1Cl)C(=O)c1ccccc1C2=O	5	1	1.1*	1	12*	15*	x	x	SMARCA2 conf=13*;VP16 Luc act=7.3*;hgDAF12 conf=13*;LXR ag 2=1
C/C(=N/NC(=O)c1cccs1)c1c(C)[nH]n(-c2nc3ccccc3s2)c1=O	7.7*	4.0*	0	-3	0	17*	1	5	hgDAF12 conf=9;LXR ag 2=0
CCCCOc1ccc(C(=O)NC2CCCCN(CCC)C2=O)cc1 (configuration not stated)	0	-1	-1	x	1	6	x	x
O=C(CNC(=O)c1cccs1)c1ccc(Cl)cc1	5	2	1	1	8.8*	15*	x	x	SMARCA2 conf=10*;VP16 Luc act=12*;hgDAF12 conf=17*;LXR ag 2=1
O=C(N=Nc1c(O)[nH]c2ccccc12)c1ccco1	9.8*	2	1	4.4*	8.2*	19*	1	10*	SMARCA2 conf=23*;VP16 Luc act=9.8*;hgDAF12 conf=17*;LXR ag 2=1
C=CS(=O)(=O)N(C(=C)C(=O)OC)S(C)(=O)=O	-1	1	-1	x	3	-2	x	x
O=C(Cn1cc(SCc2cccc(Cl)c2)c2ccccc21)N1CCOCC1	7.8*	1	0	1	18*	6	0	3	SMARCA2 conf=3;VP16 Luc act=5.4*
Cc1ccc2nc3c(cc(C(=O)NCc4ccco4)c(=N)n3C3CCCC3)c(=O)n2c1	-1	0	-1	0	9.1*	-1	x	x	SMARCA2 conf=15*;VP16 Luc act=3

Bioassay records (PubChem BioAssay)
